Inconclusive results are not listed. The source made the active and inactive calls.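 The calls were made as follows: active = compounds whose potency, the dose giving half inhibition, is below 20 µM; inconclusive = compounds meeting neither the active nor the inactive rule; inactive = potency over 20 µM or below 50% inhibition when unfitted.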

Chain of Integrin alpha-IIb (Homo sapiens) (P08514 whole entry, looked up): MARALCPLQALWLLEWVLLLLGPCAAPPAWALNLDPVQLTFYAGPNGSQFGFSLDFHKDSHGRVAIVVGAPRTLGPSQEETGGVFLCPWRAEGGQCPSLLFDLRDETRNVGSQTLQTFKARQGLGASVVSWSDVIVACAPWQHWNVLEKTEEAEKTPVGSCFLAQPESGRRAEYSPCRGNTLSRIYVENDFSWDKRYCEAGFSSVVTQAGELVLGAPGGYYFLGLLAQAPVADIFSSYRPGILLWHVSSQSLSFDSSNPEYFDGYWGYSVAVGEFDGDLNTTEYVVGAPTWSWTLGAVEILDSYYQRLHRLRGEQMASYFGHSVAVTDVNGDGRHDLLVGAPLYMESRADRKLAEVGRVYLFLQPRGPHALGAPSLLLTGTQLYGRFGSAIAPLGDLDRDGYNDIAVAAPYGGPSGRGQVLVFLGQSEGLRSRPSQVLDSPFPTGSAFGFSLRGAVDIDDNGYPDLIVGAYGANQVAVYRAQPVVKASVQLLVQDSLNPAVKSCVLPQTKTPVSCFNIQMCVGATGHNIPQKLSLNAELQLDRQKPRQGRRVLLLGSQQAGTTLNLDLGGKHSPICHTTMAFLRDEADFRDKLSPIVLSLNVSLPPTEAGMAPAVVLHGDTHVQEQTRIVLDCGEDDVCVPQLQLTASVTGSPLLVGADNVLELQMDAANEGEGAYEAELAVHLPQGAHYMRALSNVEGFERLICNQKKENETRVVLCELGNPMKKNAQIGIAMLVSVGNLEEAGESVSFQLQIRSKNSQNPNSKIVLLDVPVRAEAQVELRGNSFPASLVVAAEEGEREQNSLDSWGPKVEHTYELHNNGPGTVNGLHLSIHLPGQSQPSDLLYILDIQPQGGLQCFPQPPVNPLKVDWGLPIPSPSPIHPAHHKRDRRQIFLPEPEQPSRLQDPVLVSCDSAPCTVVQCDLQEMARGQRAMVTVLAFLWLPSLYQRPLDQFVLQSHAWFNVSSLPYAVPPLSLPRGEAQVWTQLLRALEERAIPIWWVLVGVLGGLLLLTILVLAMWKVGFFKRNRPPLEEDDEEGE

The target in this assay is Integrin alpha-IIb (Homo sapiens) (UniProt P08514). In words: Platelet Adhesion Secondary Assay for Inhibitors of Platelet Integrin alphallb-beta3. Conditions: human platelet adhesion to fibrinogen, calcein fluorescence; inhibition: at 30 µM, stronger effect = higher value. From the text:
NIH Molecular Libraries Probe Production Network [MLPCN] NIH Chemical Genomics Center [NCGC] MLPCN Grant: 1 R03 MH083257-01 Assay Provider: Barry Coller, Rockefeller University NCGC Assay Overview: The alphaIIbbeta3 receptor plays a vital role in hemostasis and thrombosis, where receptor deficiency causes the hemorrhagic disorder, Glanzmann thrombasthenia, and uncontrolled receptor activation causes thrombosis and blood vessel occlusion. Small molecule inhibitors of alphaIIbbeta3, tirofiban and eptifibatide, have undesirable side effects thought to arise from conformational changes in alphaIIbbeta3. These changes transiently activate the receptor to cause spontaneous platelet aggregation and thrombus formation. […] This secondary assay measures the binding of human plates to fibrinogen, an extracellular matrix protein (Blue et al., 2008). Platelets were loaded with a fluorescent dye, calcein, and added to fibrinogen-coated plates. Following incubation, unbound platelets were removed by washing and bound platelets were detected by measuring fluorescence intensity. Inhibitors of alphaIIbbeta3 block platelet binding to fibrinogen and result in a decrease in fluorescence intensity.
NCGC Assay Protocol Summary: Human fibrinogen (50 ug/mL) in Tris/saline (100 mM NaCl, 50 mM Tris/HCl, pH 7.4; American Diagnostica, Stamford, CT) was added to black, clear-bottom, untreated polystyrene, nonsterile 384-well microtiter plate wells (Corning no. 3711; Acton, MA) using a peristaltic microplate dispenser (WellMate; Matrix, Hudson, NH). After incubating at 22 C for 1 hour, plates were washed 4 times with Tris/saline using an automated plate washer (ELX405; Bio-Tek, Winooski, VT), and wells were then blocked with HBMT (138 mM NaCl, 12 mM NaHCO3, 10 mM HEPES, 2.7 mM KCl, 0.4 mM NaH2PO4, 0.1% glucose, 0.35% BSA, pH 7.4) for at least 1 hour. After 2 additional washes, 15 uL HBMT was allowed to remain in each well. Compounds were added to the wells with a liquid handling robot (MiniTrak V; PerkinElmer, Wellesley, MA) using a pin tool (VP Scientific, San Diego, CA) that added 0.1 uL compound in DMSO. Fifteen microliters 5E11/L calcein-labeled platelets were then added (2.5E11/L final concentration). After 1 hour of adhesion, wells were washed 4 times with HBMT-CaCl2/MgCl2 and the plates were read by an Envision (Perkin Elmer) to detect calcein fluorescence (490 nm excitation and 515 nm emission). Positive controls consisted of wells containing platelets without compounds. Negative controls were wells containing platelets and known inhibitors of alphaIIbbeta3, including mAbs 7E3 and 10E5, and EDTA. Reference Blue R, Murcia M, Karan C, Jirouskova M, and Coller BS. Application of high-throughput screening to identify a novel alphaIIb-specific small- molecule inhibitor of alphaIIbbeta3-mediated platelet interaction with fibrinogen. Blood. 2008, 111(3):1248-56
The inhibition is how much of the control response was suppressed. As to `O=C(Nc1cccc(-c2nn3c(=O)cc(N4CCNCC4)nc3s2)c1)c1ccon1`, the inhibition is 32% (inactive). On to `CC(C)(C)c1nn2c(=O)cc(N3CCNCC3)nc2s1`, for which the inhibition is 21% (inactive).

For `Cc1noc(C)c1-c1cccc(-c2nn3c(=O)cc(N4CCNCC4)nc3s2)c1`, the inhibition is 26% (inactive). On the same count and under the same terms, under `CCc1nn2c(=O)cc(-c3ccncc3)nc2s1` stands 25% (inactive). On to `C[C@H](N)C(=O)Nc1cccc(-c2nn3c(=O)cc(N4CCNCC4)nc3s2)c1`, for which the Potency was 8200 nM (active). Consider `COCc1nn2c(=O)cc(N3CCNCC3)nc2s1`, for which the inhibition is 18% (inactive). Turning to `NCC(=O)Nc1cccc(-c2nn3c(=O)cc(N4CCNCC4)nc3s2)c1`, the Potency is 1100 nM (active).

As to `CCc1nn2c(=O)cc(N3C(C)CNCC3C)nc2s1` (stereo not given), the inhibition was 27% (inactive). Same read-out and setting: the result for `CNCC(=O)Nc1cccc(-c2nn3c(=O)cc(N4CCNCC4)nc3s2)c1` reads 24% (inactive).

As for `O=C(O)c1cc(-c2cccc(-c3nn4c(=O)cc(N5CCNCC5)nc4s3)c2)cs1`, the Potency is 2400 nM (active). Regarding `CCc1nn2c(=O)cc(NC3CNC3)nc2s1`, the inhibition is 23% (inactive). As to `Nc1ncc(-c2cccc(-c3nn4c(=O)cc(N5CCNCC5)nc4s3)c2)cn1`, the Potency was 3500 nM (active).

For the molecule `NC(=O)c1ccc(-c2cccc(-c3nn4c(=O)cc(N5CCNCC5)nc4s3)c2)cc1`, the Potency is 855 nM (active).

For the molecule `O=C(O)c1ccc(-c2nn3c(=O)cc(N4CCNCC4)nc3s2)cc1`, the inhibition was 48% (inactive).

Take `O=C(O)c1cccc(-c2cccc(-c3nn4c(=O)cc(N5CCNCC5)nc4s3)c2)c1`: the Potency is 460 nM (active).

Values taken from PubChem BioAssay AID2634 (National Center for Advancing Translational Sciences (NCATS), 2010).
